# Data taken from PubChem BioAssay AID588342 (National Center for Advancing Translational Sciences (NCATS), 2011).
# The campaign covered roughly 360,000 compounds. About 25,000 (6.9%) were called active. Inconclusive results (about 9%) are left out. Calls come from the whole dose curve; as a rule, active = well fitted inhibition curve with a large enough effect; inconclusive = small, poorly fitted or top-dose-only effect; inactive = flat fitted curve, though single readings scatter. The entries come from a sample that favours actives as a whole. Entries that show only a call come without a potency.
# Biological target: Luciferin 4-monooxygenase (Photinus pyralis) (UniProt P08659)
# Experiment: qHTS profiling assay for firefly luciferase inhibitor/activator using purifed enzyme and Km concentrations of substrates (counterscreen for miR-21 project); note: nearly all actives have a fitted effect of over 55% in size
# Conditions: purified FLuc, luminescence inhibition; series mostly up to 57.5 µM
# Method in brief: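 Biochemical qHTS of compounds, final roughly 60 µM downward over six points, against 10 nM purified firefly luciferase using Km concentrations of substrates (10 uM D-luciferin, 10 uM ATP) in Tris acetate pH 7.5 buffer; luminescence output.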
# Potency is the fitted concentration of half-maximal effect.
# Sequence of Luciferin 4-monooxygenase (Photinus pyralis) (P08659 whole entry, looked up): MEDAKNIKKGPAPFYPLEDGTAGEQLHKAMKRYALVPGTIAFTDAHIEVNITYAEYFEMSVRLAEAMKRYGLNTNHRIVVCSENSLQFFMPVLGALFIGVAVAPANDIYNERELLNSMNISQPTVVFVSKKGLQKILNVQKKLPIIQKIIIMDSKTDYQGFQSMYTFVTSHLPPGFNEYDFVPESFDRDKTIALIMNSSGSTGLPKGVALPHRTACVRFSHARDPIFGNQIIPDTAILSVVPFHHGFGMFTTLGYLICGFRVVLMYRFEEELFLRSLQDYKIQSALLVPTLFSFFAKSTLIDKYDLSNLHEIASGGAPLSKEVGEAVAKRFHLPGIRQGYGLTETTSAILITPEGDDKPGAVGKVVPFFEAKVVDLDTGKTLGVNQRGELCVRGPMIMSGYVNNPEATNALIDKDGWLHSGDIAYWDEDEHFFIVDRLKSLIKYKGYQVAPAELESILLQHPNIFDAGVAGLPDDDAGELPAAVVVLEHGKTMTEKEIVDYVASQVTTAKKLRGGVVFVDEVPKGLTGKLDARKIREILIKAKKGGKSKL
row,SMILES,Potency
1,Cc1c(C(=O)Nc2cccc(-c3nnc4n3CCCCC4)c2)oc2ccccc12,19 µM (active)
2,COc1cc(C(F)(F)F)nc2c(Br)c(C(C)(C)C)nn12,inactive
3,CCCc1nc2c(c(=O)c3ccccc3n2C)c(=O)n1C1CCCCCC1,inactive
4,COc1ccc(C(=O)Nc2ccc(C(=O)NCC3CCCO3)cc2)c(OC)c1OC (centres undefined),inactive
5,CC(C)n1c(=O)[nH]c2cc(C(=O)Nc3ccccc3)ccc21,inactive
6,CC1CCCCC1NC(=O)NC(=O)COC(=O)C1=NN(c2ccccc2)C(=O)CC1 (centres undefined),inactive
7,Cc1c(Cl)cccc1-c1ccc(CNCCCSc2nnnn2C)o1,inactive
8,COc1ccc(Cl)cc1NC(=O)c1sc2nc3c(cc2c1N)CN(C)CC3,inactive
9,CCOC(=O)c1ccc(CN(Cc2ccccc2)S(=O)(=O)c2ccc(Cl)cc2)cc1,inactive
10,COc1ccc(CCNC(=O)c2c(C)nn(-c3ccccc3)c2Cl)cc1,inactive
11,CC(=O)CSc1nnc(CSc2ncccn2)n1C1CCCCC1,inactive
12,Cc1ccc(Oc2c(C(F)(F)F)oc3c(CN4CCCCC4)c(O)ccc3c2=O)cc1,inactive
13,CC(C)(C)C(=O)OCc1nc(-c2ccc(O)c(O)c2)cs1,4.26 µM (active)
14,O=C(Nc1cccc2cccnc12)c1cccc(Cl)c1,15.1 µM (active)
15,CCOc1cc(/C=C2\SC(N3CCCC(C)C3)=NC2=O)ccc1O (centres undefined),9.53 µM (active)
16,O=C(NC(=S)NC1CCCCC1)c1ccc(Cl)cc1,inactive
17,COc1ccc(NC(=O)CN2C(=O)COc3ccc(S(=O)(=O)N4CCOCC4)cc32)cc1,inactive
18,O=C(Nc1ccc2c(c1)CCC2)c1cccc(S(=O)(=O)Nc2ccccc2Cl)c1,21.3 µM (active)
19,Cc1cccc(C(=O)Nc2ccc(S(=O)(=O)N3CCCCC3c3cccnc3)cc2)c1 (centres undefined),inactive
20,COc1ccc(NC(=O)CSc2nnc(-c3nnn(-c4ccc(F)cc4)c3C)o2)cc1,inactive
21,O=Cc1c(Cl)cccc1Cl,inactive
22,O=C(NCCc1ccccc1)c1ccc2c(c1)N(Cc1ccccc1)C(=O)c1ccccc1S2(=O)=O,inactive

row,SMILES,Potency
1,Cc1ccc(CNC(=O)CCNS(=O)(=O)c2ccc3c(c2)oc(=O)n3C)cc1,inactive
2,CN(Cc1ccccc1)S(=O)(=O)c1ccc(F)c(C(=O)Nc2cccc(Cl)c2Cl)c1,inactive
3,CCOc1cccc2sc(N3CCN(C(=O)C4CC4)CC3)nc12,inactive
4,Cc1ccc(C)c(N2CCN(S(=O)(=O)c3ccc4c(c3)C(C(C)C)C(=O)N4)CC2)c1 (centres undefined),inactive
5,COc1ccc(S(=O)(=O)/N=C2\C=C(NS(=O)(=O)c3ccccc3)C(=O)c3ccccc32)cc1,15.1 µM (active)
6,O=C(COC(=O)C1CC2C=CC1C2)Nc1ccccc1 (centres undefined),16.9 µM (active)
7,Cc1ccc(N2CC(C(=O)Nc3ccc(N(C)C)cc3)CC2=O)cc1Cl (centres undefined),inactive
8,Cc1ccc(OC(=O)CSc2nnc(-c3cccs3)o2)cc1,inactive
9,CC(C)(C)c1ccc(C(=O)CSc2ncn[nH]2)cc1,4.78 µM (active)
10,COC(=O)c1c(NC(=O)c2ccc(Cl)c(Cl)c2)sc2c1CCCC2,inactive
11,CCOc1cccc(CC(=O)N2CCc3c([nH]c4ccccc34)C2c2ccc(OC)cc2)c1OCC (centres undefined),inactive
12,C#C[C@]1(O)CC[C@H]2[C@@H]3CCC4=CC(=O)CC[C@@H]4[C@H]3CC[C@@]21CC,inactive
13,Cc1ccccc1CNC(=O)CSc1nnc(C)c2c(C)n(-c3ccccc3)nc12,inactive
14,O=C(NCc1ccco1)c1cccn2c(=O)c3c4c(sc3nc12)CCCC4,inactive
15,Cc1ccc(Nc2c(-c3ccc(C)s3)nc3ccccn23)cc1,13.5 µM (active)
16,COc1ccc(CN(C)C(=O)c2cc(-c3ccc(C)cc3C)nc3ccccc23)c(OC)c1OC,inactive
17,Cc1cc(=O)oc2ccc(OCC(=O)O)cc12,inactive
18,Oc1c(C(c2ccccc2Cl)N2CCOCC2)sc2nc(-c3ccco3)nn12 (centres undefined),inactive
19,Cc1ccc(N=Cc2c(O)n(-c3nccs3)c(=O)c3ccccc23)c(C)c1,inactive
20,Cc1cc(C)c(NC(=O)c2oc3ccccc3c2COc2ccccc2)c(C)c1,inactive
21,CC(=O)Nc1ccc(NC(=O)CSc2nnc3c4cc(Br)ccc4n(C)c3n2)cc1,inactive
22,COc1cccc(C(=O)OCc2cc(=O)oc3c(C)c(C)ccc23)c1OC,16.9 µM (active)

row,SMILES,Potency
1,O=C(Nc1ccc(-c2nc3cc(NC(=O)c4ccccc4Cl)ccc3o2)cc1)c1ccccc1Cl,inactive
2,Cc1ccccc1C(=O)N(Cc1ccc(N(C)C)cc1)CC1CCCO1 (centres undefined),inactive
3,CC(=O)c1sc(N/N=C/c2ccc(C(C)C)cc2)nc1C,6.01 µM (active)
4,CC(C)Cc1cc(C(=O)Nc2cc(Br)ccc2O)no1,12 µM (active)
5,CCOC(=O)c1cc(-c2ccccc2)n(CCC(=O)Nc2ccccc2CC)c1C,inactive
6,COc1ccc(-c2nnn(Cc3nc(N)nc(N4CCCCC4)n3)n2)cc1,inactive
7,COc1ccc(S(=O)(=O)NCC(c2ccc(N(C)C)cc2)N2CCc3ccccc32)cc1OC (centres undefined),inactive
8,CN(C)CCn1c2c(c(SCC(=O)NCc3ccccc3)nc1=O)CCC2,inactive
9,O=C(CC(c1cccs1)N1Cc2ccccc2C1=O)Nc1ccc(F)c(F)c1 (centres undefined),inactive
10,C[C@@H](NC(=O)[C@@H]1Cc2ccccc2CN1)C(=O)NC1CCCC1,inactive
11,COC(=O)Cc1cc(=O)oc2c(C)c(O)ccc12,inactive
12,COc1ccc(NC(=O)CS(=O)(=O)c2ccccc2)cc1,inactive
13,COc1ccccc1/C=N/N1CCN(Cc2ccccc2Cl)CC1,inactive
14,CCCc1c(C(=O)O)cnn1-c1ccc(Cl)cc1,inactive
15,CCOC(=O)c1cc2c(=O)n3ccccc3nc2n(CC2CCCO2)c1=NC(=O)c1ccc(C(C)(C)C)cc1 (centres undefined),inactive
16,COc1ccc(NC(=O)C2CCCN(S(=O)(=O)c3cccc4nonc34)C2)cc1Cl (centres undefined),inactive
17,Cc1cccc(NC(=O)CSc2nc3c([nH]c4ccccc43)c(=O)n2-c2cc(C)cc(C)c2)c1,inactive
18,CC(C)(C)c1cc(=O)n2c(nc3ccccc32)[nH]1,21.3 µM (active)
19,CCN(CC)c1ccc(/C=N/NC(=O)c2cnccn2)c(O)c1,9.53 µM (active)
20,O=C(CSc1nccn1-c1ccc(F)cc1)Nc1cccc2ccccc12,inactive
